PubChem BioAssay (Tox21)
Where “and” joins values, the source holds several entries; their conditions need not be identical. Equal values may be shown once. Records with an inconclusive call do not appear. A call without a number means that no potency is given here. A structure can be active in one record and inactive in another. Calls of active or inactive are those of the source. Unless noted, calls come from the whole dose curve; as a rule, active = well fitted curve in the direction sought with a large enough effect in the repeat runs; inconclusive = weak or mixed curves; inactive = no such curve, though single readings can be large; an effect the other way counts as inactive or inconclusive.

Assays:
[1] = qHTS assay to identify small molecule antagonists of the retinoic acid receptor (RAR) signaling pathway (AID 1159552; note: nearly all actives have a fitted effect of over 50% in size; note: potency is the fitted concentration of half-maximal effect)
Summary of the method: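 Luminescent RARE reporter read-out in C3RL4 cells: 6 hr co-treatment at 37 C of test compounds with retinol at 1 uM final. Cells plated overnight beforehand; luciferase reagent incubated 30 min at room temperature before reading.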

[2] = qHTS assay to identify small molecule agonists of the retinoic acid receptor (RAR) signaling pathway (AID 1159553); note: potency is the fitted concentration of half-maximal effect
Summary of the method: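 RARE-luc C3RL4 cells; overnight attachment 37 C/5% CO2; compound (DMSO) 6 hr; luciferase reagent, 30 min RT; luminescence read-out.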

[3] = molecular target: Luciferin 4-monooxygenase (Photinus pyralis) (UniProt P08659); assay: qHTS assay to identify small molecule inhibitors of firefly luciferase (AID 1224835); note: nearly all actives have a fitted effect of over 25% in size; note: potency is the fitted concentration of half-maximal effect
Luciferin 4-monooxygenase (Photinus pyralis), sequence (P08659 whole entry, looked up): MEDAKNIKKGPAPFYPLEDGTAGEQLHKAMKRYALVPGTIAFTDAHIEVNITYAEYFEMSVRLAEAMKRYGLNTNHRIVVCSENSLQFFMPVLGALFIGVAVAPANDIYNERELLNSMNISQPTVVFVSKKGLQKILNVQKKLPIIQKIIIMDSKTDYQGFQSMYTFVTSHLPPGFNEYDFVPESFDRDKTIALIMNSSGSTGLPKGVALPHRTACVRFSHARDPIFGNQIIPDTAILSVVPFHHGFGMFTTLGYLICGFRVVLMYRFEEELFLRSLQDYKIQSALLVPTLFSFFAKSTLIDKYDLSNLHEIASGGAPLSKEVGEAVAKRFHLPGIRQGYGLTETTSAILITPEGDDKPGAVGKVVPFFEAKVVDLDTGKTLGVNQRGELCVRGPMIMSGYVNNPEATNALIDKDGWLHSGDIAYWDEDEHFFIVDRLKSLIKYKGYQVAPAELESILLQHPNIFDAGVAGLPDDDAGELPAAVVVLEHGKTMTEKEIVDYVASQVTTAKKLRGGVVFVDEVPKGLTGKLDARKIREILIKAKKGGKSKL
Summary of the method: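 Biochemical qHTS: compounds run as interplate titrations against purified firefly enzyme, with D-luciferin and ATP each at its KM concentration. Light output recorded by CCD imaging.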

[4] = qHTS assay to identify small molecule antagonists of the estrogen related receptor (ERR) signaling pathway from Tox21 library - cell viability counter screen (AID 1224834); note: nearly all actives have a fitted effect of over 30% in size; note: potency is the fitted concentration of half-maximal effect
Summary of the method: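 Multiplexed viability counter screen in ERR cells: 17.5 h compound exposure at 37 C, CellTiter-Fluor added, 30 min at 37 C/5% CO2, fluorescence read.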

[5] = qHTS assay to identify small molecule antagonists of the estrogen related receptor (ERR) signaling pathway - cell viability counter screen (AID 1224818); note: series mostly up to about 46 µM
Summary of the method: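 Fluorescence from CellTiter-Fluor, read 30 min after reagent addition at 37 C, measured viability of ERR cells exposed to compounds for 17.5 h. Cells had settled 6 h before dosing.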

[6] = qHTS assay to identify small molecule antagonists of the estrogen related receptor (ERR) signaling pathway (AID 1224819;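 note: luminescence from an ERR-driven luciferase reporter measured with One-Glo reagent; series mostly up to about 46 µM; nearly all actives have a fitted effect of over 50% in size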)
Summary of the method: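 Luminescence readout (One-Glo, 30 min, RT) of ERR cell line after 18 h compound exposure at 37 C; cells seeded 2,000/well, pre-incubated 6 h, compounds pinned from DMSO stocks.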

[7] = qHTS assay to identify small molecule agonists of the estrogen related receptor (ERR) signaling pathway (AID 1224820)
Summary of the method: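 Luminescence readout (One-Glo, 30 min RT) from NTP-supplied ERR cell line exposed to compounds for 18 h at 37 C. Cells seeded 2,000 per well and pre-incubated 6 h before pin-tool compound transfer.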

[8] = tested on: estrogen-related receptor alpha (ERRalpha) with PGC-1alpha coactivator, human; assay: qHTS assay to identify small molecule antagonists of the estrogen related receptor signaling pathway with the pleiotropic PPARgamma coactivator (PGC) (AID 1224821; calls by dose curve;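 note: series mostly up to about 46 µM; lower luminescence signal means antagonism of PGC/ERR signalling; nearly all actives have a fitted effect of over 50% in size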)
Summary of the method: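 PGC/ERR reporter cells; 6 h pre-incubation 37 C/5% CO2; pin-tool compound in DMSO, 18 h 37 C; One-Glo added, 30 min RT; luminescence read. qHTS antagonist mode.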

[9] = qHTS assay to identify small molecule antagonists of the estrogen related receptor signaling pathway with the pleiotropic PPARgamma coactivator (PGC) cell viability counter screen (AID 1224822; note: potency is the fitted concentration of half-maximal effect)
Summary of the method: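 Fluorescence read-out of CellTiter-Fluor after 30 min at 37 C; PGC/ERR cells, 2,000 per well, had been exposed to DMSO-dissolved compounds for 17.5 h following a 6 h pre-incubation.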

[10] = qHTS assay to identify small molecule agonists of the estrogen related receptor signaling pathway with the pleiotropic PPARgamma coactivator (PGC) (AID 1224823)
Summary of the method: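 Luminescence readout (One-Glo, 30 min RT) from PGC/ERR cell line treated 18 h at 37 C with pin-tool-delivered DMSO compound solutions; cells plated 6 h before dosing. Quantitative HTS format.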

C[C@]12CCC(=O)C=C1CC[C@@H]1[C@@H]2CC[C@]2(C)C(=O)CC[C@@H]12
Potency [1]: 47.7 µM (active) and inactive
Potency [2]: inactive
Potency [3]: inactive

CCCC[n+]1ccc(C)cc1
Potency [2]: inactive
Potency [4]: inactive and 68.2 µM (active)
Potency [3]: 20.3 µM (active) and inactive

COP(=O)(OC)C(O)C(Cl)(Cl)Cl (stereo not given)
Potency [1]: inactive
Potency [2]: inactive
Potency [4]: inactive
Potency [3]: inactive

CCOP(=S)(OCC)Oc1ccc2c(C)c(Cl)c(=O)oc2c1
Potency [1]: inactive
Potency [2]: inactive and 11.9 µM (active)
Potency [3]: inactive and 15.5 µM (active)

CCC(=O)C(CC(C)N(C)C)(c1ccccc1)c1ccccc1 (stereo not given)
Potency [1]: inactive
Potency [2]: inactive

O=P1(N(CCCl)CCCl)NCCCO1 (stereo not given)
outcome [5]: inactive
outcome [6]: inactive
outcome [7]: inactive
outcome [8]: inactive
Potency [9]: inactive
outcome [10]: inactive
Potency [3]: inactive

CCCCCCCCCCCC(=O)O
Potency [1]: inactive
Potency [2]: inactive
Potency [4]: inactive
Potency [3]: 40 µM (active) and 57.6 µM (active) and 71 µM (active)

O=C(O)CCl
Potency [1]: inactive
Potency [2]: inactive
Potency [4]: inactive
Potency [3]: inactive

CCNc1nc(Cl)nc(NCC)n1
Potency [1]: inactive
Potency [2]: inactive
Potency [3]: inactive

CC(=O)[O][Hg][c]1ccccc1
Potency [1]: 1.92 µM (active) and 1.54 µM (active) and 2.11 µM (active)
Potency [4]: 2.41 µM (active) and 3.86 µM (active) and 7.5 µM (active)
Potency [3]: 1.25 µM (active) and 3.99 µM (active) and 2.75 µM (active)

CCCC[n+]1ccccc1
Potency [2]: inactive
Potency [4]: inactive
Potency [3]: inactive

O=C(O)C(Cl)(Cl)Cl
Potency [1]: inactive
Potency [2]: inactive
Potency [3]: inactive

Nc1ccc(-c2ccc(N)cc2)cc1
Potency [1]: inactive
Potency [2]: inactive
Potency [3]: 78.7 µM (active) and 28.1 µM (active)

O=S(=O)(O)O
Potency [4]: inactive

CC[n+]1ccccc1
Potency [2]: inactive
Potency [3]: inactive

OCCOc1ccccc1
Potency [1]: inactive
Potency [2]: inactive
Potency [3]: inactive

Oc1cccc2cccnc12
Potency [9]: 0.727 µM (active)

CC[N+](CC)(CC)CC
Potency [2]: inactive
outcome [5]: inactive
Potency [9]: inactive

CCCCCCCCCCCCOS(=O)(=O)O
Potency [4]: inactive

COCC(=O)N(c1c(C)cccc1C)C(C)C(=O)OC (stereo not given)
Potency [1]: inactive
Potency [2]: inactive
Potency [4]: inactive
Potency [3]: inactive

CCn1cc[n+](C)c1C
Potency [1]: inactive
Potency [2]: inactive
Potency [3]: inactive

Cc1cc(-c2ccc(N)c(C)c2)ccc1N
Potency [1]: inactive
Potency [2]: 15.1 µM (active)
Potency [3]: 36 µM (active) and 56.2 µM (active) and 63.3 µM (active)

CCCCCCCCn1cc[n+](C)c1
Potency [1]: inactive
Potency [2]: inactive
Potency [3]: inactive

Nc1ccc(Cl)cc1
outcome [5]: inactive
Potency [9]: inactive
Potency [3]: inactive

O=[N+]([O-])O
Potency [2]: inactive

COc1ccccc1N
Potency [1]: inactive
Potency [2]: inactive
Potency [3]: inactive

CCCCCCCCCCCCCCCCn1cc[n+](C)c1
Potency [1]: inactive and 27.6 µM (active) and 13.7 µM (active)
Potency [2]: inactive
Potency [3]: 81.4 µM (active) and inactive

O=[N+]([O-])c1ccccc1O
Potency [1]: inactive
Potency [2]: inactive
Potency [3]: inactive

Cc1cc(Cl)ccc1N
Potency [1]: inactive
Potency [2]: inactive
Potency [3]: inactive

C1CCC(NC2CCCCC2)CC1
Potency [1]: inactive
Potency [2]: inactive
Potency [4]: inactive
Potency [3]: inactive

O=C(O)c1ccccc1O
Potency [2]: inactive
